# Laboratory results taken from the supplement of paper PMC10127200.
# Where a name gives a salt, the structure may show the parent alone.
# Legend:
# Experiment in all cases: Euclidean distance of Cell Painting phenotypic profile (signed KS, 77 features) to DMSO centroid (dimensionless distance); 5 or 10 uM (library dependent); higher = stronger phenotypic change vs DMSO (phenoactivity)
# Conditions in all cases: 48 h
# [1] = test system: 786-O
# Outline: (§1)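 At 10 or 5 uM, as set by the library, and 0.1% DMSO final, compounds were applied for 48 h to five cancer lines and one healthy fibroblast line. Stained cells were imaged confocally at 20X in 9 fields per well, and Harmony extracted 77 features scored as signed Kolmogorov-Smirnov statistics against vehicle wells on the same plate. Profiles underwent plate-position correction, correlation weighting and replicate averaging at the top dose. Phenoactivity is the Euclidean distance from each such profile to the median vehicle profile.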
# [2] = test system: A549
# Outline: as §1
# [3] = test system: DU145
# Outline: as §1
# [4] = test system: FB
# Outline: as §1
# [5] = test system: HEPG2
# Outline: as §1
# [6] = test system: OVCAR4
# Outline: as §1
Compound,Euclidean distance [1],Euclidean distance [2],Euclidean distance [3],Euclidean distance [4],Euclidean distance [5],Euclidean distance [6]
CCS(=O)(=O)N1CC(CC#N)(n2cc(-c3ncnc4[nH]ccc34)cn2)C1,1.86,0.875,1.45,1.57,0.589,0.899
C=CC(=O)Nc1cccc(Oc2nc(Nc3ccc(N4CCN(C)CC4)cc3)ncc2Cl)c1,2.42,2.73,2.46,4.15,2.28,3.17
C1=N/C2=N/c3ccc(OCCN4CCCC4)c(c3)COC/C=C/COCc3cccc(c3)C(=C1)N2 [Pacritinib (SB1518)],3.54,3.52,2.51,3.49,3.79,3.42
C[C@@H]1C/C=C/C=C/C=C/C=C/[C@H](O[C@@H]2O[C@H](C)[C@@H](O)[C@H](N)[C@@H]2O)C[C@@H]2O[C@](O)(C[C@@H](O)C[C@H]3O[C@@H]3/C=C/C(=O)O1)C[C@H](O)[C@H]2C(=O)O [Natamycin],1.51,0.972,1.07,1.11,1.14,1.02
Cc1cccc(Nc2nc(-c3ccncc3)cs2)c1,3.35,3.77,4.06,3.02,1.11,1.73
N[C@@H](Cc1c[nH]c2ccccc12)C(=O)O [L-Tryptophan],0.689,1.11,0.644,0.569,0.851,1.36
CCCCCCCCCCCC(=O)O [Lauric Acid],1.1,0.784,1.21,1.34,0.884,0.985
Clc1ccc(COC(Cn2ccnc2)c2ccc(Cl)cc2Cl)cc1 (configuration not stated) [Econazole],1.06,1.25,0.98,1.02,1.09,0.709
Cc1cc(Nc2cc(N3CCN(C)CC3)nc(/C=C/c3ccccc3)n2)n[nH]1 [ENMD-2076 L-(+)-Tartaric acid],2.7,3.58,2.34,3.64,2.99,2.91
CC#CCn1c(N2CCC[C@@H](N)C2)nc2c1c(=O)n(Cc1nc(C)c3ccccc3n1)c(=O)n2C [Linagliptin],0.904,0.984,0.641,1.4,0.628,0.529
Cc1cncc(CN2CCC(=C3c4ccc(Cl)cc4CCc4cccnc43)CC2)c1 [Rupatadine Fumarate],1.51,1.15,1.34,1.22,1.69,1.27
CCCNC(C)C(=O)Nc1ccccc1C (configuration not stated) [Prilocaine hydrochloride],0.697,0.662,0.635,0.843,0.473,0.791
CC(C)(O)CC(=O)NCCn1ccc2ncnc(Nc3ccc(Oc4cccc(C(F)(F)F)c4)c(Cl)c3)c21,1.98,2.02,1.57,1.52,1,1.73
CCCCCCCCCCC[C@@H](C[C@@H]1OC(=O)[C@H]1CCCCCC)OC(=O)[C@H](CC(C)C)NC=O [Orlistat],1.47,1.11,0.901,1.42,1.12,0.935
CCC[C@@H]1C[C@@H](C(=O)N[C@@H]([C@H]2O[C@H](SC)[C@H](OP(=O)(O)O)[C@@H](O)[C@H]2O)[C@H](C)Cl)N(C)C1 [Clindamycin Phosphate],1.64,0.653,0.924,0.907,0.808,1.38
"Cc1ccc2c(c1)C(=O)C1(O)CCN(c3ccccc3)C1=N2 (single isomer, unassigned; (-)) [(-)-Blebbistatin]",1.29,1.46,1.36,1.03,1.13,1.46
Cc1ccc(Cl)cc1N(CC(=O)Nc1c(F)cccc1F)S(C)(=O)=O,0.896,1.9,0.886,0.614,0.565,0.763
O=c1[nH]c2ccccc2n1CCN1CCN(c2cccc(C(F)(F)F)c2)CC1 [Flibanserin],1.14,1.22,0.833,1.07,0.806,1.35
CN1CC(=O)N2[C@H](c3ccc4c(c3)OCO4)c3[nH]c4ccccc4c3C[C@@H]2C1=O [Tadalafil],1.16,0.906,0.404,0.948,0.78,1.22
O=C(NCCS(=O)(=O)c1ccc(C(F)(F)F)cn1)c1ccc(Cl)cc1,0.975,1.54,1.57,0.817,0.723,1.18
Cn1nnc2c(C(N)=O)ncn2c1=O [Temozolomide],1.44,0.97,2.71,0.972,1.44,0.619

Compound,Euclidean distance [1],Euclidean distance [2],Euclidean distance [3],Euclidean distance [4],Euclidean distance [5],Euclidean distance [6]
C[C@@H](Oc1cc(-n2cnc3ccc(CN4CCN(C)CC4)cc32)sc1C(N)=O)c1ccccc1C(F)(F)F,3.44,3.82,4.26,3.6,3.95,2.85
CC(C)n1cnc2c(NCCc3ccc(O)cc3)nc(-c3csc4ccccc34)nc21 [StemRegenin 1 (SR1)],0.931,1.13,1.12,1.04,1.04,0.909
OCc1cc(C(O)CNCCCCCCOCCCCc2ccccc2)ccc1O (configuration not stated) [Salmeterol Xinafoate],1.27,1.68,1.58,2.11,2.19,1.28
CC1(C)CC[C@]2(NC(=O)C(C)(F)F)CC[C@]3(C)[C@H](C(=O)C=C4[C@@]5(C)C=C(C#N)C(=O)C(C)(C)[C@@H]5CC[C@]43C)[C@@H]2C1 [Omaveloxolone (RTA-408)],6.36,4.96,6.92,7.18,5.59,6.32
COc1ccccc1Oc1c(NS(=O)(=O)c2ccc(C(C)(C)C)cc2)nc(-c2ncccn2)nc1OCCO [Bosentan Hydrate],1.35,0.814,0.826,0.916,0.41,1.04
COc1cc2nc(N3CCCN(C)CC3)nc(NC3CCN(Cc4ccccc4)CC3)c2cc1OC,4.16,3.99,3.51,4.73,4.64,3.6
COC(=O)N[C@H](C(=O)N1CCC[C@H]1c1ncc(-c2ccc(-c3ccc(-c4cnc([C@@H]5CCCN5C(=O)[C@@H](NC(=O)OC)C(C)C)[nH]4)cc3)cc2)[nH]1)C(C)C,1.52,1.63,1.12,1,0.904,1.5
Cc1cnc(-c2cnc(NCCNc3ccc(C#N)cn3)nc2-c2ccc(Cl)cc2Cl)[nH]1,1.86,2.18,1.61,1.12,1.15,1.13
NC(=O)c1cnc(N[C@@H]2CCCC[C@@H]2N)nc1Nc1cccc(-n2nccn2)c1,1.35,2.72,1.89,2.25,2.24,2.83
COc1ccc(CCC(=O)Nc2nc3ccc(Cl)cc3s2)cc1OC,1.29,1.76,1.19,0.998,1.39,1.52
O=C1C[C@@H](c2ccc(O)cc2)Oc2cc(O)cc(O)c21 [Naringenin],0.882,1.06,0.744,1.06,0.936,1.11
O=C(Cn1ccnc1[N+](=O)[O-])NCc1ccccc1 [Benznidazole],1.16,1.1,1.58,1.03,0.581,1.14
CC[C@]1(O)C[C@@H]2CN(CCc3c([nH]c4ccccc34)[C@@](C(=O)OC)(c3cc4c(cc3OC)N(C)[C@H]3[C@@](O)(C(=O)OC)[C@H](OC(C)=O)[C@]5(CC)C=CCN6CC[C@]43[C@@H]65)C2)C1 [Vinblastine sulfate],3.25,3.68,4.31,3.49,3.33,3
O=C(O)COc1nn(Cc2ccccc2)c2ccccc12 [Bendazac],1.07,0.905,1.13,1.39,0.558,1.32
CC[C@]1(O)C[C@H]2CN(CCc3c([nH]c4ccccc34)[C@@](C(=O)OC)(c3cc4c(cc3OC)N(C=O)[C@H]3[C@@](O)(C(=O)OC)[C@H](OC(C)=O)[C@]5(CC)C=CCN6CC[C@]43[C@@H]65)C2)C1 [Vincristine],3.12,2.61,4.78,3.47,3.99,2.86
COc1ncnc(NS(=O)(=O)c2ccc(N)cc2)c1OC [Sulfadoxine],0.66,1.24,0.743,0.491,0.397,1.39
COc1cc2c(cc1O)CC[C@@H]1[C@@H]2CC[C@]2(C)[C@@H](O)CC[C@@H]12 [2-Methoxyestradiol (2-MeOE2)],2.47,2.67,2.66,2.05,2.07,2.42
CC(C)(C)c1ccc(C(O)CCCN2CCC(C(O)(c3ccccc3)c3ccccc3)CC2)cc1 (configuration not stated) [Terfenadine],1.05,4.51,1.53,1.18,1.05,1.52
CC(C)(C)c1nc(-c2cccc(NS(=O)(=O)c3c(F)cccc3F)c2F)c(-c2ccnc(N)n2)s1,1.53,1.16,1.31,3.02,1.45,1.03
CC(C)[C@H]1CC[C@H](C(=O)N[C@H](Cc2ccccc2)C(=O)O)CC1 [Nateglinide],2.04,1.19,1.17,0.97,0.589,1.71
COc1cc2c(cc1-c1c(C)noc1C)ncc1[nH]c(=O)n([C@H](C)c3ccccn3)c12,2.62,2.24,1.84,3.75,1.77,2.03
